Test results reported in PubChem BioAssay AID1259312 (Keith Lab, Institute of Cancer Science, University of …, 2017).
The whole screen tested about 4,500 compounds, of which about 200 (4.4%) were called active.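 Rule for the calls: active = cell survival measured by absorbance rises more than 2.5-fold over infected cells without compound; inactive = the rest.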 The sample as a whole holds a higher share of actives than the screen did.

Experiment: survival after telomere uncapping, modulators, primary screen, cell-based (AID 1259312);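 note: virus expresses mutant telomerase RNA that uncaps telomeres and kills cells; compound added 2 days after infection so exposure lasts 3 days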
Conditions: HCT116 + Ad-hTR-mut, MTT, 5 d; at 10 µM, stronger effect = higher value
In the case of `CCCCCCCNC(=O)c1ccco1`, the fold change is reported as 1.1 (inactive).
For `CCOC(=O)/C(C#N)=C\c1cccn1C`, the fold change was -3.87 (inactive).
In the case of `C1CCN(c2nc3nonc3nc2N2CCCC2)C1`, the fold change is reported as -1.59 (inactive).
In the case of `CCn1c(=O)n(CC)c2cc(S(=O)(=O)NC3CCCCC3)ccc21`, the fold change is reported as 1.22 (inactive).
With `O=S(=O)(NCc1cccnc1)c1cccs1` the fold change was -1.29 (inactive).
With `N#CCS/C(SCC(=O)c1ccc(Br)cc1)=C(/C#N)C(=O)c1ccc(Br)cc1` the fold change was 1.41 (inactive).
With `N#CC(C(N)=S)=P(c1ccccc1)(c1ccccc1)c1ccccc1` the fold change was -1.25 (inactive).
For `c1ccc(-n2nnnc2SCSc2nnnn2-c2ccccc2)cc1`, the fold change was 3.7 (active).
For `CC(=O)Nc1sc2c(c1C#N)CCCC2`, the fold change was 1.19 (inactive).
In the case of `O=S(=O)(c1ccccc1)N1CCN(Cc2ccc3c(c2)OCO3)CC1`, the fold change is reported as -4.81 (inactive).
For `NCCCNc1ccc(Cl)cc1[N+](=O)[O-]`, the fold change was -1.5 (inactive).
In the case of `COc1cc2c(Cc3c4c5c(cc(OC)c(OC)c5c5c(OC)c(OC)ccc35)CCN4C)c3c4c(cc(OC)c(OC)c4c2cc1OC)CCN3C`, the fold change is reported as -1.39 (inactive).
For `CC(C)(C)NC(=O)Nc1cccnc1Cl`, the fold change was -1.98 (inactive).
With `O=S(=O)(NCCCl)c1ccccc1` the fold change was -1.04 (inactive).
In the case of `CCCNS(=O)(=O)c1cc(Cl)ccc1Cl`, the fold change is reported as -2.13 (inactive).
In the case of `Clc1cccc(N=Cc2cc3ccccc3nc2Cl)c1Cl`, the fold change is reported as 3.42 (active).
In the case of `CSc1ccc(C2C(C#N)=C(N)Oc3n[nH]c(C(C)(C)C)c32)cc1` (stereo unspecified), the fold change is reported as -1.76 (inactive).
In the case of `O=[N+]([O-])c1cc(Cl)ccc1NC1CCCCC1`, the fold change is reported as 4.77 (active).
In the case of `COc1ccc2nc(N=C(N)N)nc(C)c2c1`, the fold change is reported as 1.75 (inactive).
With `O=C1NC(=O)/C(=C/c2ccc(-c3ccc(Br)c(Cl)c3)o2)N1` the fold change was -1.16 (inactive).
In the case of `Cc1ccc(-c2nc(CSc3nccc(N)n3)cs2)cc1`, the fold change is reported as -2.25 (inactive).
For `O=[N+]([O-])c1cccc(S(=O)(=O)N2CCCC2)c1`, the fold change was 3.3 (active).
For `COc1ccc(-c2nnc(N)o2)cc1`, the fold change was 1.14 (inactive).
In the case of `c1ccc(-c2nc(Sc3nc(-c4ccccc4)nc4ccccc34)c3ccccc3n2)cc1`, the fold change is reported as -1.53 (inactive).
With `CCCCc1ccc(-c2csc(N)c2C#N)cc1` the fold change was -1.78 (inactive).
In the case of `Cc1ccnc(SC2CC(=O)N(c3ccc4ccccc4c3)C2=O)n1` (stereo unspecified), the fold change is reported as -1.04 (inactive).
With `CCCCC(CC)C(=O)NC(C)(C)C` (stereo unspecified) the fold change was 1.34 (inactive).
In the case of `O=[N+]([O-])c1ccccc1Nc1ccccc1`, the fold change is reported as 1.12 (inactive).
In the case of `O=C(Nc1ccccc1)Nc1snnc1C(=O)O`, the fold change is reported as 4.77 (active).
With `O=[N+]([O-])c1cc(Cl)ccc1N1CCN(c2ccc(Cl)cc2[N+](=O)[O-])CC1` the fold change was 2.59 (active).
With `COCCNS(=O)(=O)c1cc(Cl)ccc1Cl` the fold change was 2.95 (active).
